The AC50 is the concentration at which the activity in the assay is half-maximal.

Active and inactive are the calls of the source. How the source made its calls: active means hit-call score of the fitted dose curve at least 0.9, where 1 is the maximum; inactive means score below 0.9.

Drawing on PubChem BioAssay (EPA / NIEHS), this text covers outcome and AC50 for 3 molecules.

Common to all, as to details: mRNA level, 48 h; actives raise or lower the signal
Read-out in experiment [1]: Nuclear factor NF-kappa-B p105 subunit (Homo sapiens) (UniProt P19838)
As to the kind of experiment: LTEA_HepaRG_NFKB1: Life Technologies and Expression Analysis (LTEA) Assay for Nuclear Factor Kappa B Subunit 1 (NFKB1) using HepaRG (AID 2283521). The method in brief: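 Differentiated human HepaRG cells in serum-free induction medium with 0.5% DMSO were exposed for 48 h to eight half-log concentrations, top 100 uM, in duplicate. NFKB1 mRNA measured by Fluidigm TaqMan qRT-PCR, normalised to ACTB, GAPDH and POLR2A; bidirectional fit versus DMSO.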

Read-out in experiment [2]: Protein phosphatase 2A (PPP2R4), PTPA (gene 5524)
As to the kind of experiment: LTEA_HepaRG_PPP2R4: Life Technologies and Expression Analysis (LTEA) Assay for Protein phosphatase 2A (PPP2R4) using HepaRG (AID 2283522). In short, it runs like this: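 Using HepaRG cultures maintained in 0.5% DMSO, chemicals are tested 48 h at up to 100 uM in duplicate. Induction or suppression of PPP2R4 mRNA, measured by qRT-PCR, is fitted bidirectionally against the vehicle baseline.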

Read-out in experiment [3]: Phosphatase and tensin (PTEN), PTEN (gene 5728)
In words: LTEA_HepaRG_PTEN: Life Technologies and Expression Analysis (LTEA) Assay for Phosphatase and tensin (PTEN) using HepaRG (AID 2283523). In short, it runs like this: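 Read-out: TaqMan qRT-PCR of PTEN transcript, normalized to three housekeeping genes, fitted in both directions against 0.5% DMSO. Differentiated human HepaRG cultures received chemicals for 48 h, eight-point half-log series topping at 100 uM.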

Read-out in experiment [4]: solute carrier (SLC22A1), SLC22A1 (gene 6580)
In words: LTEA_HepaRG_SLC22A1: Life Technologies and Expression Analysis (LTEA) Assay for solute carrier (SLC22A1) using HepaRG (AID 2283524). The method in brief:
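Transcript level of SLC22A1 quantified by qRT-PCR (normalized to three housekeeping genes) after 48 h chemical exposure of HepaRG cells, eight concentrations up to 100 µM, half-log steps, 0.5% DMSO vehicle. Gain or loss relative to DMSO fitted bidirectionally.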

Read-out in experiment [5]: Pyruvate Dehydrogenase Kinase 4 (PDK4), PDK4 (gene 5166)
In words: LTEA_HepaRG_PDK4: Life Technologies and Expression Analysis (LTEA) Assay for Pyruvate Dehydrogenase Kinase 4 (PDK4) using HepaRG (AID 2283525). The method in brief:
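Readout is qRT-PCR of PDK4 transcript, normalized to three housekeeping genes, with bidirectional fitting against 0.5% DMSO vehicle. Differentiated HepaRG cells were treated 48 h in serum-free induction medium, duplicate wells, eight-point half-log series topping at 100 uM.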

Read-out in experiment [6]: NAD(P)H dehydrogenase [quinone] 1 (NQO1), NQO1 (gene 1728)
As to the kind of experiment: LTEA_HepaRG_NQO1: Life Technologies and Expression Analysis (LTEA) Assay for NAD(P)H dehydrogenase [quinone] 1 (NQO1) using HepaRG (AID 2283526). In short, it runs like this:
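In this assay, gene expression is read by qRT-PCR after 48 h exposure of HepaRG cells to eight concentrations (max 100 uM, half-log) in 0.5% DMSO. Each chemical runs in duplicate, and activity is scored relative to vehicle.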

Read-out in experiment [7]: Nuclear factor erythroid 2-related factor 2 (Homo sapiens) (UniProt Q16236)
As to the kind of experiment: LTEA_HepaRG_NFE2L2: Life Technologies and Expression Analysis (LTEA) Assay for Nuclear factor erythroid 2-related factor 2 (NFE2L2) Transcription Factor using HepaRG (AID 2283527).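 On outcome: TaqMan qRT-PCR transcript level normalised to ACTB GAPDH and POLR2A housekeeping genes.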 The method in brief:
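NFE2L2 transcript level was read by qRT-PCR (housekeeping ACTB/GAPDH/POLR2A normalisation) after 48 h chemical treatment of HepaRG in serum-free induction medium. Duplicate 8-point half-log curves, top 100 uM, 0.5% DMSO vehicle; up- or down-regulation fitted against vehicle.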

Read-out in experiment [8]: succinate dehydrogenase complex iron sulfur subunit B (SDHB), SDHB (gene 6390)
In words: LTEA_HepaRG_SDHB: Life Technologies and Expression Analysis (LTEA) Assay for succinate dehydrogenase complex iron sulfur subunit B (SDHB) using HepaRG (AID 2283528). The method in brief:
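HepaRG cells (~100,000/well, plated 48 h) exposed in duplicate for 48 h in serum-free induction medium to 8-point half-log series from 100 uM in 0.5% DMSO; mRNA by qRT-PCR normalised to ACTB, GAPDH, POLR2A; bidirectional fit versus DMSO.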

Read-out in experiment [9]: Signal transducer and activator of transcription 3 (Homo sapiens) (UniProt P40763)
In words: LTEA_HepaRG_STAT3: Life Technologies and Expression Analysis (LTEA) Assay for Signal transducer and activator of transcription (STAT3) using HepaRG (AID 2283529). The method in brief:
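STAT3 transcript quantified by qRT-PCR against three housekeeping genes (ACTB, GAPDH, POLR2A), fitted both directions relative to DMSO. HepaRG cultures exposed 48 h to eight half-log concentrations, top 100 uM, 0.5% DMSO, serum-free induction medium.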

Read-out in experiment [10]: solute carrier (SLCO1B1), SLCO1B1 (gene 10599)
As to the kind of experiment: LTEA_HepaRG_SLCO1B1: Life Technologies and Expression Analysis (LTEA) Assay for solute carrier (SLCO1B1) using HepaRG (AID 2283530). The method in brief:
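SLCO1B1 transcript levels were quantified by TaqMan qRT-PCR using three housekeeping genes for normalization. This followed 48 h chemical exposure (100 uM top, half-log, 8 points, 0.5% DMSO) of HepaRG liver cells, with gain or loss fitted relative to DMSO.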

Read-out in experiment [11]: sulfotransferase 2A1 (SULT2A1), SULT2A1 (gene 6822)
In words: LTEA_HepaRG_SULT2A1: Life Technologies and Expression Analysis (LTEA) Assay for sulfotransferase 2A1 (SULT2A1) using HepaRG (AID 2283531). In short, it runs like this: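 Expression change of SULT2A1, by qRT-PCR with three housekeeping-gene normalization, was scored bidirectionally versus DMSO. Cells: differentiated HepaRG, dosed in duplicate for 48 h across 8 points, highest 100 µM, half-log dilution, 0.5% DMSO.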

Read-out in experiment [12]: Transforming Growth Factor (TGFA), TGFA (gene 7039)
As to the kind of experiment: LTEA_HepaRG_TGFA: Life Technologies and Expression Analysis (LTEA) Assay for Transforming Growth Factor (TGFA) using HepaRG (AID 2283532). The method in brief:
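TGFA transcript quantified by qRT-PCR (Fluidigm arrays) against three housekeeping genes, after 48 hours chemical treatment of HepaRG cells. Top concentration 100 uM with half-log dilutions, 8 points, duplicates, 0.5% DMSO.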

Read-out in experiment [13]: Transforming Growth Factor (TGFB1), TGFB1 (gene 7040)
As to the kind of experiment: LTEA_HepaRG_TGFB1: Life Technologies and Expression Analysis (LTEA) Assay for Transforming Growth Factor (TGFB1) Transporter using HepaRG (AID 2283533). The method in brief: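 TGFB1 transcript measured by qRT-PCR with normalisation to three housekeeping genes (ACTB, GAPDH, POLR2A); human HepaRG line treated in duplicate for 48 hr with an 8-point series topping at 100 uM, 0.5% DMSO vehicle, bidirectionally fitted.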

Read-out in experiment [14]: TIMP1, TIMP1 (gene 7076)
As to the kind of experiment: LTEA_HepaRG_TIMP1: Life Technologies and Expression Analysis (LTEA) Assay for TIMP1 using HepaRG (AID 2283534). In short, it runs like this:
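Bidirectional change in TIMP1 transcript versus 0.5% DMSO, measured by TaqMan qRT-PCR with three housekeeping genes for normalization. HepaRG human liver cells dosed 48 h in duplicate, top concentration 100 uM with half-log dilutions.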

Read-out in experiment [15]: Tumor necrosis factor receptor 1 (TNFRSF1A), TNFRSF1A (gene 7132)
As to the kind of experiment: LTEA_HepaRG_TNFRSF1A: Life Technologies and Expression Analysis (LTEA) Assay for Tumor necrosis factor receptor 1 (TNFRSF1A) using HepaRG (AID 2283535). In short, it runs like this:
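mRNA measured by qRT-PCR (TaqMan, Fluidigm arrays) against ACTB/GAPDH/POLR2A housekeepers after 48 h chemical exposure of HepaRG cells. Top concentration 100 uM, half-log 8-point series, duplicates; vehicle 0.5% DMSO, both fit directions.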

Read-out in experiment [16]: UDP glucuronosyltransferase (UGT1A1), UGT1A1 (gene 54658)
As to the kind of experiment: LTEA_HepaRG_UGT1A1: Life Technologies and Expression Analysis (LTEA) Assay for UDP glucuronosyltransferase (UGT1A1) using HepaRG (AID 2283538). In short, it runs like this:
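mRNA induction or loss of UGT1A1, by TaqMan qRT-PCR, in duplicate HepaRG wells after 48 h exposure to half-log dilutions topping at 100 uM; DMSO (0.5%) served as baseline.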

Read-out in experiment [17]: UDP glucuronosyltransferase (UGT1A6), UGT1A6 (gene 54578)
In words: LTEA_HepaRG_UGT1A6: Life Technologies and Expression Analysis (LTEA) Assay for UDP glucuronosyltransferase (UGT1A6) using HepaRG (AID 2283539). The method in brief:
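Expression was quantified by TaqMan qRT-PCR on Fluidigm arrays with ACTB/GAPDH/POLR2A normalization and bidirectional fitting against 0.5% DMSO. HepaRG cells (~100,000/well) were treated in duplicate for 48 h at eight half-log concentrations up to 100 uM in serum-free induction medium.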

Read-out in experiment [18]: X-box binding protein 1 (XBP1), XBP1 (gene 7494)
In words: LTEA_HepaRG_XBP1: Life Technologies and Expression Analysis (LTEA) Assay for X-box binding protein 1 (XBP1) using HepaRG (AID 2283540). In short, it runs like this: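 XBP1 transcript by qRT-PCR (housekeeping-normalized: ACTB, GAPDH, POLR2A) after 48 h chemical treatment of HepaRG cells, 8-point half-log series topping at 100 uM, vehicle 0.5% DMSO. Gain and loss of signal fitted relative to DMSO.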

Read-out in experiment [19]: Thyroid Hormone Responsive (THRSP), THRSP (gene 7069)
As to the kind of experiment: LTEA_HepaRG_THRSP: Life Technologies and Expression Analysis (LTEA) Assay for Thyroid Hormone Responsive (THRSP) using HepaRG (AID 2283536). The method in brief:
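THRSP transcript quantified by Fluidigm qRT-PCR against three housekeeping genes after 48 h chemical exposure of HepaRG cells in serum-free induction medium; eight-point half-log series, top 100 uM, 0.5% DMSO vehicle, duplicate wells.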

Chain of Signal transducer and activator of transcription 3 (Homo sapiens) (P40763 whole entry, looked up): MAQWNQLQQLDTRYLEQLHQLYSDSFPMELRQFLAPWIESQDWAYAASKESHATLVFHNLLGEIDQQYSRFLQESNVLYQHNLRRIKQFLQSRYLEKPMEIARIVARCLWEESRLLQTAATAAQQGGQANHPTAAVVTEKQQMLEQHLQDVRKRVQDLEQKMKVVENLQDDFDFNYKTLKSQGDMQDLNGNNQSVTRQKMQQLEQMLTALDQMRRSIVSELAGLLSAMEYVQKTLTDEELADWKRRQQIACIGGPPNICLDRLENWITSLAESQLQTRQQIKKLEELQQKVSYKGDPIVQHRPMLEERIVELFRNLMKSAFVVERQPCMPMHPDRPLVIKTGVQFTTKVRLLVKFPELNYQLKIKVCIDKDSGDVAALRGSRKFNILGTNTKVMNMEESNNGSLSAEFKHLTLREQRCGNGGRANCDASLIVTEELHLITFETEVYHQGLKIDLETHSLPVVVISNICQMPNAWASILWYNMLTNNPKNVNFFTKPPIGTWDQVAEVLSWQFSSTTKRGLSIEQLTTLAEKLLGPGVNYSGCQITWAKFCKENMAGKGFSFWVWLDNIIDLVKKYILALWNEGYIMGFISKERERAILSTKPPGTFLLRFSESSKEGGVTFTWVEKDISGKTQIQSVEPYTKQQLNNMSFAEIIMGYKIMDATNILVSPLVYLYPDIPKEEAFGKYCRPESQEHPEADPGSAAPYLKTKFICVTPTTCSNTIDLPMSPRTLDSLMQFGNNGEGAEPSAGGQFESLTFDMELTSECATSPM
Chain of Nuclear factor NF-kappa-B p105 subunit (Homo sapiens) (P19838 whole entry, looked up): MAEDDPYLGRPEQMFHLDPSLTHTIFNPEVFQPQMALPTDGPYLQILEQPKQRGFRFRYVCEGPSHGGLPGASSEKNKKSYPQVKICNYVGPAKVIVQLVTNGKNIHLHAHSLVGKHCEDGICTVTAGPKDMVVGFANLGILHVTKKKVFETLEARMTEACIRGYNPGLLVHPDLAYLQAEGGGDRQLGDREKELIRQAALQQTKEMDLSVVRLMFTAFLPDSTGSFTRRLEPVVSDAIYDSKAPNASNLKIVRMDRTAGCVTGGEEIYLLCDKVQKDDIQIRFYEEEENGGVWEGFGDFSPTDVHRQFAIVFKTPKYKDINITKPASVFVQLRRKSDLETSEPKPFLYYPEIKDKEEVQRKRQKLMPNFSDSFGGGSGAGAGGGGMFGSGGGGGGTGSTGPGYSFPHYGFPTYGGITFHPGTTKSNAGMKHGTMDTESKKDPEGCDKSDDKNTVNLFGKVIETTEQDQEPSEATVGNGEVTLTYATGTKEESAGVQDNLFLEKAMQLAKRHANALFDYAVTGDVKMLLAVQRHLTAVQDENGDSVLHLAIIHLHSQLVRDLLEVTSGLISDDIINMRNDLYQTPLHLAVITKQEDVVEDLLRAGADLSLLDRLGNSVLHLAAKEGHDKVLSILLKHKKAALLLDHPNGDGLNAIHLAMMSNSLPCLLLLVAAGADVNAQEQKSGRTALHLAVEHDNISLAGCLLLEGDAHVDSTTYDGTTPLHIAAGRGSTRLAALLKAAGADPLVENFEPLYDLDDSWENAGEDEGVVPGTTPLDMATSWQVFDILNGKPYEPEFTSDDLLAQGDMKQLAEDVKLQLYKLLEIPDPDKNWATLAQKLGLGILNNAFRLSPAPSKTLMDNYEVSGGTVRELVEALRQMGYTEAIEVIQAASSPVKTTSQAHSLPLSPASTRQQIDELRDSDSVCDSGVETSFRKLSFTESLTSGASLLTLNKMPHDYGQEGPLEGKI
Chain of Nuclear factor erythroid 2-related factor 2 (Homo sapiens) (Q16236 whole entry, looked up): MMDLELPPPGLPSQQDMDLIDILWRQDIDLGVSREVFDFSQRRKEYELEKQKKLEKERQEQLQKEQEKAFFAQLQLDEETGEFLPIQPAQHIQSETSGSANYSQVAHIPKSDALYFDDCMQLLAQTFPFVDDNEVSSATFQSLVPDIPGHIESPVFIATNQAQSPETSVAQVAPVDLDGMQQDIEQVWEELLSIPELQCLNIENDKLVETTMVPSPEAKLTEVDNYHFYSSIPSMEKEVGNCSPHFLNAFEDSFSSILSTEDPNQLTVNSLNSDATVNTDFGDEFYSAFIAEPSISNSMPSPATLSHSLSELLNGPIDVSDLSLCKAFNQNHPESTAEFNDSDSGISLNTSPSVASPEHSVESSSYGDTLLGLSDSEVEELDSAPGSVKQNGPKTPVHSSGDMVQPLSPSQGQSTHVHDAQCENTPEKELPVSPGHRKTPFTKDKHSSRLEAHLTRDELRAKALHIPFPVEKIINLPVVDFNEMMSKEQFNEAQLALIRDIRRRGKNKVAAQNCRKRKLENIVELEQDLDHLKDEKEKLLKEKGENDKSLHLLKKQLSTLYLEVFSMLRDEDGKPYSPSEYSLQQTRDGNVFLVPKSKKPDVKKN

For `CCCOc1ccc(S(=O)(=O)N2CCN(CC)CC2)cc1-c1nc2c(CC)n(Cc3ccccn3)nc2c(=O)[nH]1`, the molecule was called inactive in [1], in [2], in experiment [3], in experiment [4], in [6] and in [8]. The result in [9], in [12], in [14], in experiment [15], in experiment [17] and in experiment [18] was inactive. Further, the half-maximal activity concentration (AC50) in experiment [5] was 31.3 µM (active); in experiment [7], 25 µM (active); in [10], 50 µM (active); in [11], 18.1 µM (active); in experiment [13] it was 26.3 µM (active); in [16] it was 4.74 µM (active).

Regarding `NC(N)=O`, the molecule was classed as inactive in [1], in [2], in experiment [3], in experiment [4], in experiment [5] and in experiment [6]. Moreover, the outcome in experiment [7], in experiment [8], in [9], in [10], in [11] and in experiment [13] was inactive. Also, the outcome in [14], in [15], in experiment [19], in [16], in experiment [17] and in experiment [18] was inactive.

Take `COc1cc2c(c(OC)c1OC)-c1ccc(OC)c(=O)cc1[C@@H](NC(C)=O)CC2`: the outcome in experiment [1], in experiment [2], in [3], in experiment [7], in experiment [9] and in experiment [14] was inactive. Also, in [15], the molecule was called inactive. The AC50 in experiment [4] is 0.105 µM (active); in experiment [5], 0.0626 µM (active); in [6] it was 0.148 µM (active); in [8] it was 0.138 µM (active); in experiment [10], 0.136 µM (active); in experiment [11], 0.181 µM (active). The concentration at half-maximal activity (AC50) was 0.0871 µM (active) in [12]; 0.04 µM (active) in [13]; 0.073 µM (active) in experiment [19]; 0.113 µM (active) in [16]; 0.237 µM (active) in experiment [17]; 0.218 µM (active) in experiment [18].
